# G9a block: qHTS Assay for Inhibitors of Histone Lysine Methyltransferase G9a; Potency, µM (series often up to 102 µM), for inactives: at the highest dose activity, negative = inhibition, usual class: inhibitors; G9a H3K9 monomethylation, AlphaScreen, 2 h; Histone-lysine N-methyltransferase EHMT2 (Homo sapiens), Q96KQ7; 350,000 tested, 8.8% active; further: on the % scale 0 is the no-effect control and ±100 the full control effect; nearly all actives have a fitted effect of over 75% in size
#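 Chemiluminescent proximity detection of H3K9 monomethylation, read after 10 min bead incubation in the dark. Reaction: 20 nM G9a, 500 nM biotin-H3K9 peptide, 20 uM SAM cofactor, 2 h, room temperature, following 15 min enzyme-compound preincubation.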
# TDP1 block: qHTS Assay for Inhibitors of Tyrosyl-DNA Phosphodiesterase (TDP1). recombinant TDP1, AlphaScreen DNA substrate cleavage. Potency, µM (doses to about 130 µM), for inactives: top-dose activity change, negative = inhibition, usual class: inhibitors. 350,000 tested, 0.28% active; further: on the % scale 0 is the no-effect control and ±100 the full control effect; nearly all actives have a fitted effect of over 40% in size
#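 Compounds were preincubated with Tdp1 (1 nM final) for 15 min at room temperature before substrate (15 nM final) started a 5 min reaction; beads (10 ug/ml final) were then added for 10 min before AlphaScreen detection.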
# Sfp inh: qHTS Assay for Inhibitors of Bacillus subtilis Sfp phosphopantetheinyl transferase (PPTase) | Potency, µM, for inactives: largest response in the series, negative = inhibition, hits mostly inhibitors | 310,000 tested, 3.5% active | Biochemical Sfp PPTase activity, qHTS;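 further: the enzyme is Sfp with the accession as filed and its product quenches rhodamine fluorescence; 0% = enzyme reaction without inhibitor and -100% = no enzyme wells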
#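 After 15 min at room temperature with compound, 15 nM Sfp received 5 uM rhodamine-CoA plus 12.5 uM BHQ-2-ybbR (50 mM Hepes pH 7.6, 10 mM MgCl2). Rate came from the fluorescence difference over 30 min, ex 525/em 598 nm.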
# JMJD2A Tudor: qHTS Assay for Inhibitors of JMJD2A-Tudor Domain | Lysine-specific demethylase 4A (Homo sapiens), O75164 | AlphaScreen JMJD2A-Tudor / H3K4me3 peptide binding | Potency, µM (titrated, usually from 114 µM), for the others: at the highest dose activity change, negative = inhibition, usual class: inhibitors | 390,000 tested, 4.4% active | AID 504339, 2011; further: on the % scale 0 is the no-effect control and ±100 the full control effect; nearly all actives have a fitted effect of over 50% in size
# BAZ2B block: qHTS Assay for Inhibitors of BAZ2B; Bromodomain adjacent to zinc finger domain protein 2B (Homo sapiens), Q9UIF8; AlphaScreen BAZ2B-H3K14Ac peptide displacement; Potency, µM (top dose mostly 114 µM), inactives show at the top dose activity change, negative = inhibition, usual class: inhibitors; 360,000 tested, 4.4% active; AID 504333, 2011; further: on the % scale 0 is the no-effect control and ±100 the full control effect; nearly all actives have a fitted effect of over 60% in size
# Target sequence (Q9UIF8 whole entry, looked up, the tested form may be a part): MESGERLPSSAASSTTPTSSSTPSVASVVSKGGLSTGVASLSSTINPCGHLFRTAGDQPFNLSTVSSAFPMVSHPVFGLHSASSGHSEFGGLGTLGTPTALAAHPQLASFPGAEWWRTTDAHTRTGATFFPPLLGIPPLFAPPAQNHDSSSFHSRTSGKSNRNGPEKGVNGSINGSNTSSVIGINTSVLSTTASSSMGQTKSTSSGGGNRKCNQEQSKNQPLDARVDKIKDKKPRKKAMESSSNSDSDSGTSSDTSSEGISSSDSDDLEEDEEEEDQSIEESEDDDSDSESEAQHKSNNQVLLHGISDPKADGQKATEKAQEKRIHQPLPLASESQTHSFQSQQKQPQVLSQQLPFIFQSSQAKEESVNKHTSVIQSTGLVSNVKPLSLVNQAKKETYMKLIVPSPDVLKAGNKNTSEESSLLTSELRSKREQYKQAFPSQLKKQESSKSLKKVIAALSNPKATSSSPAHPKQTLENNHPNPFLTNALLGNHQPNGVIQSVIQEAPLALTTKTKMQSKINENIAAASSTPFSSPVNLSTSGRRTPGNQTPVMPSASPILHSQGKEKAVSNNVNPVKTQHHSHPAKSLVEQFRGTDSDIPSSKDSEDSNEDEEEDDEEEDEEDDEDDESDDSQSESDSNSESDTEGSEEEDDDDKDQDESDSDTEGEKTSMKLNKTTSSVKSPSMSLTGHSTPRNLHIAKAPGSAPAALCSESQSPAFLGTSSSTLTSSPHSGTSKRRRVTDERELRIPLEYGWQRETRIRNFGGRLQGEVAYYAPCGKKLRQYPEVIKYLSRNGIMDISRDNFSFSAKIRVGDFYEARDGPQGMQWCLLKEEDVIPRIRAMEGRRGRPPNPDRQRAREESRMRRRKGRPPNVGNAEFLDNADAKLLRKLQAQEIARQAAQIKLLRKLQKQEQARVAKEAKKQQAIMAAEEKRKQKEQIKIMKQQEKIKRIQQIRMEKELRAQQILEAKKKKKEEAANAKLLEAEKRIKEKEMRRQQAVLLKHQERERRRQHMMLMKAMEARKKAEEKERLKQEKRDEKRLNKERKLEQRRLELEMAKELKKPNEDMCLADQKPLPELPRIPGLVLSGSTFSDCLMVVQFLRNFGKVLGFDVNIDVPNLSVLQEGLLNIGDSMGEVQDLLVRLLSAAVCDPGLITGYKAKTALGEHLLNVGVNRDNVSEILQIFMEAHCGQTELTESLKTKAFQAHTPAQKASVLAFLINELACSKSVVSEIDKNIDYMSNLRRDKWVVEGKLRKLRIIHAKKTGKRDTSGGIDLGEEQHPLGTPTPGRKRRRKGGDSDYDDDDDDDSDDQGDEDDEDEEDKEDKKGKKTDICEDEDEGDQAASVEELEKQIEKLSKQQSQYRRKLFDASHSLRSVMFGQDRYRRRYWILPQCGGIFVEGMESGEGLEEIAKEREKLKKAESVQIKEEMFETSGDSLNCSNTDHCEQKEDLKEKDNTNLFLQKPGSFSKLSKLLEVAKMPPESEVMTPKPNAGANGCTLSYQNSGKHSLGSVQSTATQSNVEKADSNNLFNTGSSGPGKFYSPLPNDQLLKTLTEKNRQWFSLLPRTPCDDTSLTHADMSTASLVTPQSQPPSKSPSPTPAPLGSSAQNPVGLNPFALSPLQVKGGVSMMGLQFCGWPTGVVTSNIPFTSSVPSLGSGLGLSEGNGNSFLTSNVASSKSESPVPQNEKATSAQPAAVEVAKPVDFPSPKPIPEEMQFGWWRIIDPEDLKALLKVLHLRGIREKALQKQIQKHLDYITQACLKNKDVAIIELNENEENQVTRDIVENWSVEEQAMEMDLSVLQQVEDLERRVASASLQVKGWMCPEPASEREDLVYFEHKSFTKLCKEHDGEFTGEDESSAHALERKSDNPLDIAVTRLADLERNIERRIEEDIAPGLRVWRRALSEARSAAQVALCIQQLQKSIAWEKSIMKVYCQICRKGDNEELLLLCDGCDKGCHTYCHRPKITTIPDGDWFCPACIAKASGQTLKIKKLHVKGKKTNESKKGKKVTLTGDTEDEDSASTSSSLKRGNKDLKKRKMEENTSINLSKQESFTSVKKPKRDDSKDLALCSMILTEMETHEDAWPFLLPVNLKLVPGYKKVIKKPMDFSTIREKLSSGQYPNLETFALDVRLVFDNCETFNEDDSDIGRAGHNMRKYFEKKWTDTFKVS
#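 AlphaScreen displacement: compounds (up to 110uM) incubated 30 min at room temperature with a preformed 50 nM BAZ2B/50 nM biotinylated H3K14Ac peptide complex in PBS pH 7.4 with Tween-20. Donor and acceptor beads at 10 ug/mL final added, 20 min light-protected before reading.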
# HP1b chromo inh: HTS for Inhibitors of HP1-beta Chromodomain Interactions with Methylated Histone Tails; Chromobox protein homolog 1 (Homo sapiens), P83916; AlphaScreen HP1-beta / biotin-H3K9me3 peptide binding; Potency, µM (highest dose often 114 µM), for the others: top-dose activity change, negative = inhibition, usual class: inhibitors; 390,000 tested, 0.56% active; further: nearly all actives have a fitted effect of over 70% in size
#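 Compound inhibition of the preformed complex between 50 nM HP1-beta and 50 nM biotinylated H3K9me3 peptide was read by AlphaScreen. Buffer was PBS pH 7.4 with 0.01% Tween-20. Incubations ran 30 min at room temperature, with 10 ug/mL donor/acceptor beads.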
# The depositor's hits bear a star; ? = inconclusive; · = no result shown; ! = not confirmed by another sample; [ ] = remark or other dose. Sampled rows, rich in hits. Any-hit rate of the full collection: about 12%. The call rests on the fitted dose curve; in most records, active means well fitted curve in the direction sought with a large enough effect; inconclusive means small, poorly fitted or top-dose-only effect, or another doubt; inactive means no such curve, though single readings can be large; an effect the other way counts as inactive or inconclusive. Potency means the concentration at half of the fitted maximal effect.
SMILES,G9a block,TDP1 block,Sfp inh,JMJD2A Tudor,BAZ2B block,HP1b chromo inh
O=C(NCc1ccc2c(c1)CCN2C(=O)c1ccc(F)cc1)c1ccco1,-0.5%[59 µM],1.5%,·,-13.3%,-6.6%,23.1%
O=C(Nc1ccccc1C(=O)Nc1ccccc1)c1ccccc1Br,·,·,·,-3.2%,·,20.1%
COc1ccc(NC(=O)CSc2nc3ccncc3[nH]2)c(OC)c1,0.2%,5.0%,17.1%,-8.9%,-13.8%,14.8%[57 µM]
CC(C)c1ccc(/C=N/n2c(COc3ccccc3)n[nH]c2=S)cc1,50.1µM*,·,-21.7%,35.5µM*,?,39.8µM*
Cc1cccc(N2CCN(c3ccc(NC(=O)/C=C(/C(=O)O)c4ccccc4)cc3)CC2)c1,8.91µM*,7.0%,?,?,?,?
C[N+](C)(C)CCOC(=O)C1(c2ccccc2)CCCC1,3.55µM*,2.0%,13.6%,-29.5%[11.4 µM],1.2%,?
CN(C)S(=O)(=O)c1cccc(NC(=O)COC(=O)c2cccc(S(=O)(=O)N3CCc4ccccc4C3)c2)c1,1.58µM*,2.8%,10.2%,-20.9%,?,27.8%
COC1CC2CCC(C)[C@](O)(O2)C(=O)C(=O)N2CCCCC2C(=O)OC(C(C)CC2CCC(O)C(OC)C2)CC(=O)C(C)/C=C(/C)C(O)C(OC)C(=O)C(C)CC(C)C=CC=C/C=C\1C (stereo not given in full),-3.6%[12.7 µM],·,-5.0%,·,·,·
O=C1CCn2c1c(O)c1ccccc1c2=O,·,·,·,35.5µM*,·,-14.1%
COc1ccc(C2C(C(=O)c3ccc(C)o3)=C(O)C(=O)N2Cc2ccco2)cc1OC (stereo not given),·,-20.9%,44.7µM*,4.3%,?,31.1%
CN1C/C(=C\c2ccc(N3CCOCC3)cc2)C(=O)/C(=C/c2ccc(N3CCOCC3)cc2)C1,?,2.7%,-18.6%,?,50.1µM*,?
COc1cccc(N2CC(C(=O)Nc3nnc(SCCN4CCOCC4)s3)CC2=O)c1 (stereo not given),39.8µM*,5.1%,1.7%,-17.1%,-10.3%,43.0%
Cc1ccc(N2CCN(C(=S)c3ccc(N(C)C)cc3)CC2)cc1,5.01µM*,7.9%,20µM*,31.6µM*,12.6µM*,?
Cc1ccccc1C(=O)OCC(=O)N(C)c1c(N)n(Cc2ccccc2)c(=O)[nH]c1=O,9.0%[0.501 µM],-0.4%,·,-4.8%,0.2%,25.7%
CCC(C)NC(=O)c1cc(S(=O)(=O)N2CCCCC2)c[nH]1 (stereo not given),8.9%,·,10.8%,-10.3%,2.3%,20.8%
CN(C)c1ccc(/C=C2/C=C(c3ccc4c(c3)CCCC4)OC2=O)cc1,-17.1%[59 µM],·,-3.3%,2.51µM*,?,?
O=S(=O)(c1ccc(=S)[nH]c1)N1CCOCC1,?,0.5%,·,11.2µM*,-5.5%,-19.2%
CC1CCCCC12NC(=O)N(CC(=O)N1CCN(Cc3ccc(C#N)cc3)CC1)C2=O (stereo not given),-1.5%[12.7 µM],0.2%,·,-11.7%,0.6%,56.5%
Cc1cccc(C)c1NC(=O)NN=C1CCCCC1,9.9%[12.7 µM],-1.4%,-4.0%,-11.7%,-1.0%,24.1%
CCOc1ncccc1C(=O)OC(C)C(=O)Nc1ccc(N2CCOCC2)cc1 (stereo not given),·,0.5%,·,-15.6%,·,29.8%
COc1ccc(CN2CCN(Cc3ccccc3F)CC2)cc1OC,8.91µM*,·,?,5.62µM*,35.5µM*,?
Cn1c(CCNC(=O)OC(C)(C)C)n[nH]c1=S,?,-4.0%,0.7%,39.8µM*,-15.1%,56.0%
COc1cc(C)c(NC(=O)C2CCN(S(=O)(=O)c3cccs3)CC2)cc1OC,?,0.2%,·,-25.8%,3.3%,17.6%
COc1ccc2c(c1)O/C(=C\c1sccc1C)C2=O,-3.8%,-3.2%,44.7µM*,-19.0%,4.1%,15.4%
Cc1ccc(C(=O)OCC(=O)N(CC(C)C)c2c(N)n(Cc3ccccc3)c(=O)[nH]c2=O)s1,79.4µM*,2.5%,7.3%,-4.2%,-5.7%,22.7%
SMILES,G9a block,TDP1 block,Sfp inh,JMJD2A Tudor,BAZ2B block,HP1b chromo inh
N#Cc1cccc(-c2nc(NCCN3CCOCC3)c3ccccc3n2)c1,-0.3%[0.501 µM],·,10.6%,·,·,·
COc1ccccc1CC(=O)N1CCC(n2nccc2NC(=O)C2CCOC2)CC1 (stereo not given),·,1.8%,1.0%,-24.0%,-0.2%,18.9%
CSc1cnn(Cc2ccccc2)c(=O)c1SCc1ccccc1,8.91µM*,-0.6%,3.16µM*,35.4%,12.7%,60.4%
CCN(C(=O)COC(=O)c1cnc(C)cn1)c1c(N)n(Cc2ccccc2)c(=O)[nH]c1=O,-5.3%[12.7 µM],-0.1%,·,3.4%,-5.1%,46.0%
CCCn1c(SCC(=O)c2cc(C)c(C)cc2C)n[nH]c1=O,11.2µM*,2.3%,11.1%,-5.1%,2.7%,35.4%
CCSc1nnc(NC(=O)C2CCN(C(=O)c3ccc(F)cc3)CC2)s1,·,-5.8%,·,-11.3%,·,29.9%
COc1ccc(N2C(=O)CC(N3CCC(c4nc5ccccc5[nH]4)CC3)C2=O)cc1 (stereo not given),7.6%[12.7 µM],3.9%,-2.2%,4.0%,10.0%,57.5%
O=C(Nc1c2c(nn1-c1ccccc1)CS(=O)(=O)C2)c1ccccc1C(F)(F)F,-4.6%,1.8%,14.4%,5.1%,-3.6%,10.7%
Oc1cccc(C(Nc2nccs2)c2ccc3cccnc3c2O)c1 (stereo not given),?,9.2%,7.7%,31.6µM*,28.2µM*,?
Cc1csc2ncc(C(=O)NCc3ccccc3Cl)c(=O)n12,12.9%[59 µM],2.6%,6.6%,-14.5%,8.2%,34.1%
C[n+]1ccccc1Nc1cc([N+](=O)[O-])ccc1N,11.2µM*,·,-9.8%,-7.3%,?,21.9%
O=C1C(=O)N(CC2CCCO2)C(c2ccco2)/C1=C(/O)c1ccc(F)cc1 (stereo not given),?,-8.1%,7.7%,-3.8%,-25.5%,35.2%
CCc1noc(C)c1C(=O)N(CC(C)C)c1c(N)n(Cc2ccccc2)c(=O)[nH]c1=O,-7.9%,2.2%,·,-11.0%,-3.9%,20.4%
O=C(O)CP(=O)(O)O,12.6µM*!,6.0%,-1.6%,?,?,14.7%
COc1ccc(OC)c(NC(=O)N2CC3CCCN3c3ccccc32)c1 (stereo not given),17.8µM*,10.5%,·,39.8µM*,20µM*,?
CC(=O)c1ccc(S(=O)(=O)N2CCN(c3nc(-c4cccnc4)nc4ccccc34)CC2)cc1,?,0.4%,·,-20.1%,-0.1%,18.6%
CCOc1ccc(N(CC(=O)NC2CCCCC2)C(=O)CCC(=O)Nc2ccccn2)cc1,16.9%,10.4%,0.0%,5.3%,4.1%,13.3%

# Bioassay records from PubChem.
